Experimental data taken from PubChem BioAssay AID602229 (The Scripps Research Institute Molecular Screening Center, 2012).
Screen size: about 360,000 compounds; about 1,300 (0.36%) were called active. The entries come from a sample that favours actives as a whole. A number with no mark means an inactive call.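 How the source made its calls: active means inhibition above the mean of all tested compounds plus 3 SD (cut at about 70% in these data); inactive means the rest.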

Target: Photoreceptor-specific nuclear receptor (Homo sapiens) (UniProt Q9Y5X4)
Sequence (Q9Y5X4 whole entry, looked up, the tested form may be a part): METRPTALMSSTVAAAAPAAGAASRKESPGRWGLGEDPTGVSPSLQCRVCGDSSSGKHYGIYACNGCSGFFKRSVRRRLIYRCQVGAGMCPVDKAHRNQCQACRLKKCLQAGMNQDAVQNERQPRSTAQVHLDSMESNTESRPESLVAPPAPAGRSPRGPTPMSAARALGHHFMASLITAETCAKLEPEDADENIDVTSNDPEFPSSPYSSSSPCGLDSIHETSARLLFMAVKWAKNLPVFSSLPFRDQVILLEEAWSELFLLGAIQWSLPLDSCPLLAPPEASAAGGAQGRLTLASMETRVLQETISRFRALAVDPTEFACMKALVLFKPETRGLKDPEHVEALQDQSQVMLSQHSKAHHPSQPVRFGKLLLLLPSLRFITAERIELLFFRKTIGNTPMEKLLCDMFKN
Experiment: NR2E3 agonists in two-hybrid cells, primary screen, cell-based, luminescence, CHO-S, Gal4-NCOR/VP16-NR2E3 (AID 602229);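 further: 0% = DMSO with NR2E3 transfected cells and 100% = cells lacking NR2E3 construct; higher means lower luciferase signal from less NR2E3 corepressor binding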
Details: luciferase, at 3.98 µM, active compounds read high

Compound	inhibition
CC(=O)OC1C2(CC3N4C(=O)C5(CO)SSC4(CC31O)C(=O)N5C)OC(C)C(C)(C)C2=O (stereo not given)	99.4% (active)
CNC(=O)N(C)c1nnc(C(C)(C)C)s1	-10.2%
CCCCCCCCCCCCn1ccc(=N)cc1	94% (active)
COc1cccc(-c2nc3ccc(N4CCN(C)CC4)cc3[nH]2)c1	-20.1%
COc1ccc(Br)cc1CNCCc1cccc(Cl)c1	24.3%
CC(C)CN1Cc2cc(N3CCCCC3)ccc2-n2nncc2C1	3.03%
COC(=O)C1=C(c2ccc(F)cc2OCc2ccccc2)C[C@@H]2CC[C@H]1N2C(=O)NCc1ccc(C(C)(C)C)cc1	8.82%
Cc1nn(-c2ccccc2)c(C)c1NC(=O)COC(=O)Cc1ccccc1	8.66%
CCC(C)(O)C(=O)OC1C(=O)OC2CC3C(C)=CC(=O)C(O)C3(C)C3C4(O)OCC23C1C(C)C4O (stereo not given)	99% (active)
CC(=NCC1CCCO1)c1c(O)n(-c2ccccc2)c(=O)[nH]c1=O (stereo not given)	0.24%
Cn1c(O)c(C(=Nc2ccc(F)cc2)c2ccccc2)c(=O)n(C)c1=O	-24.4%
Nc1ccc(Cc2ccc(N)c(Cl)c2)cc1Cl	-10.5%
CCC(=O)OC(Cc1ccccc1)(c1ccccc1)C(C)CN(C)C (stereo not given)	-18.8%
CN(C)P(=S)(Nc1ccccc1)C(Cl)(Cl)Cl (stereo not given)	5.18%
COC(=O)N(c1ccc(OC)cc1)P1(=S)OCCC(C)O1 (stereo not given)	-15.4%
